# Measurements reported in the supplement of paper PMC10515830.
# Counter-ions that a name gives are not always drawn.
# Legend:
# Details in all cases: 10 µM; exposure time 6 h
# [1] = system: Danio rerio larvae (5 dpf); assay: difference in excitability vs DMSO (percentage points); higher = more excitable than DMSO
# Outline: (§1)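 Library compounds were tested at 10 µM final in 100 µL egg water on wild-type 5 dpf zebrafish larvae in 96-well plates for 6 h, with 48 larvae per compound. After 3 h, plates at 28.5 ℃ were imaged every 6 s during a 3-h run of moving lines and 100 ms, 400Hz tones. Behaviours were quantified by Z-LaP Tracker and reported as the compound mean less the vehicle control mean, in percentage points.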
# [2] = system: Danio rerio larvae (5 dpf); assay: difference in startle response vs DMSO (percentage points); higher = stronger startle than DMSO
# Outline: as §1
# [3] = system: Danio rerio larvae (5 dpf); assay: difference in activity during first hour vs DMSO (percentage points); higher = more activity than DMSO
# Outline: as §1
# [4] = system: Danio rerio larvae (5 dpf); assay: difference in habituation to acoustic stimuli vs DMSO (percentage points); higher = more habituation than DMSO
# Outline: as §1
# [5] = system: Danio rerio larvae (5 dpf); assay: difference in combined optomotor response to red, green and blue moving lines vs DMSO (percentage points); higher = stronger optomotor response than DMSO
# Outline: as §1
SMILES,difference in excitability [1],difference in startle response [2],difference in activity during first hour [3],difference in habituation to acoustic stimuli [4],difference [5]
CCO/N=C(\C(=O)N[C@@H]1C(=O)N2C(C(=O)[O-])=C(Sc3nc(-c4cc[n+](C)cc4)cs3)CS[C@H]12)c1nsc(NP(=O)(O)O)n1,2.56,0.685,4.29,-3.93,-5.35
CC1(C)CCC(CN2CCN(c3ccc(C(=O)NS(=O)(=O)c4ccc(NCC5CCOCC5)c([N+](=O)[O-])c4)c(Oc4cnc5[nH]ccc5c4)c3)CC2)=C(c2ccc(Cl)cc2)C1,0.697,-11.3,10.4,2.22,3.34
NC[C@H]1O[C@H](O[C@H]2[C@H](O)[C@@H](O[C@H]3O[C@H](CO)[C@@H](O)[C@H](N)[C@H]3O)[C@H](N)C[C@@H]2N)[C@H](N)C[C@@H]1O [Tobramycin],25.5,-1.65,-2.18,4.43,-2.09
NC(=O)OCC(COC(N)=O)c1ccccc1 [Felbamate],-5.58,2.01,9.63,-0.648,2.98
Cc1nccn1CC1CCc2c(c3ccccc3n2C)C1=O (stereo not given) [Ondansetron (hydrochloride hydrate)],12.1,-1.85,6.77,-3.59,4.66
CNCCCC12CCC(c3ccccc31)c1ccccc12 [Maprotiline (hydrochloride)],-2.87,5.37,-7.95,0.965,2.3
CN(C)c1cc(NC(=O)CNC(C)(C)C)c(O)c2c1C[C@H]1C[C@H]3[C@H](N(C)C)C(O)=C(C(N)=O)C(=O)[C@@]3(O)C(O)=C1C2=O [Tigecycline],18.8,1.45,-22.5,-5.95,-3.12
C[N+](C)(C)CC=O [Betaine Aldehyde (chloride)],7.5,1.56,10.1,-0.929,4.79
CCN[C@H]1CN(CCCOC)S(=O)(=O)c2sc(S(N)(=O)=O)cc21 [Brinzolamide],2.16,-4.77,-5.26,-5.35,1.28
CC[N+](C)(C)c1cccc(O)c1 [Edrophonium (chloride)],-0.775,-0.613,5.67,7.33,3.51
CC(C)CN(C[C@@H](O)[C@H](Cc1ccccc1)NC(=O)O[C@H]1CCOC1)S(=O)(=O)c1ccc(N)cc1 [Amprenavir],-3.12,-6.45,6.71,0.569,7.88
Cc1cc(C(C)(C)C)c(O)c(C)c1CC1=NCCN1 [Oxymetazoline (hydrochloride)],2.23,-0.966,-13.2,6.77,0.729
N#Cc1cc(NC(=O)C(=O)O)c(Cl)c(NC(=O)C(=O)O)c1 [Lodoxamide],4.92,3.04,-7.99,1.72,1.61
CCOC(=O)C1=C[C@@H](OC(CC)CC)[C@H](NC(C)=O)[C@@H](N)C1 [Oseltamivir (phosphate)],1.51,3.38,8.28,-5.42,3.62
CC(C)(CO)c1cc2cc(NC(=O)C3(c4ccc5c(c4)OC(F)(F)O5)CC3)c(F)cc2n1C[C@@H](O)CO,16.7,3.44,15.2,6.02,6.53
CN(C)C(=O)N[C@H]1CC[C@H](CCN2CCN(c3cccc(Cl)c3Cl)CC2)CC1 [Cariprazine (hydrochloride)],11.3,-2.66,-2.12,-3.39,-1.22
Nc1ccn([C@@H]2O[C@H](CO)[C@@H](O)[C@@H]2O)c(=O)n1 [Cytarabine],1.17,-0.992,-3.96,-4.77,3.66
Nc1c(CC(=O)O)cccc1C(=O)c1ccc(Br)cc1 [Bromfenac (sodium salt)],22,-1.71,7.18,-4.75,1.64
CN(C)CCC(c1ccc(Cl)cc1)c1ccccn1 (stereo not given) [Chlorpheniramine (maleate)],1.12,-4.13,-11.1,-6.14,-4.02
CC(C)NCC(O)COc1ccc(COCCOC(C)C)cc1 (stereo not given) [Bisoprolol (hemifumarate)],2.44,8.3,0.00157,3.42,-3.86
C[C@]12CCC3=C4CCC(=O)C=C4CC[C@H]3[C@@H]1CC[C@@]2(O)CC#N [Dienogest],6.14,-3.1,11.2,4.78,1.22
CC(=O)NS(=O)(=O)c1ccc(N)cc1 [Sulfacetamide (sodium salt)],9.42,1.32,-8.28,4.81,7.06
COc1ccc2c(c1)c(CC(=O)O)c(C)n2C(=O)c1ccc(Cl)cc1 [Indomethacin],-1.03,1.79,2.47,6.54,1.47

SMILES,difference in excitability [1],difference in startle response [2],difference in activity during first hour [3],difference in habituation to acoustic stimuli [4],difference [5]
CC(C)OC(=O)CCC/C=C\C[C@@H]1[C@@H](/C=C/C(F)(F)COc2ccccc2)[C@H](O)C[C@@H]1O [Tafluprost],10.1,-0.187,-16,12.5,-4.17
"COc1ccc2cc(C(C)C(=O)O)ccc2c1 (single isomer, unassigned; (+)) [(+)-Naproxen]",3.24,2.79,-2.88,2.25,-3.32
CN1C(C(=O)Nc2ccccn2)=C(O)c2ccccc2S1(=O)=O [Piroxicam],12.1,0.219,4.07,-1.73,-0.889
O=C1C(O)=C([C@H]2CC[C@H](c3ccc(Cl)cc3)CC2)C(=O)c2ccccc21 [Atovaquone],-0.794,-0.517,-0.977,-6.16,-7.53
CC(C)(C#N)c1cc(Cn2cncn2)cc(C(C)(C)C#N)c1 [Anastrozole],1.93,-2.98,-4.84,-5.36,7.09
C[C@H]1[C@H](NC(=O)/C(=N\OC(C)(C)C(=O)O)c2csc(N)n2)C(=O)N1S(=O)(=O)O [Aztreonam],-7.88,8.41,8.84,5.95,-0.4
O=C(c1ccc(F)c(F)c1Nc1ccc(I)cc1F)N1CC(O)([C@@H]2CCCCN2)C1 [Cobimetinib],22.7,-2.69,0.0371,0.214,2.37
CC(C)(Oc1ccc(C(=O)c2ccc(Cl)cc2)cc1)C(=O)O [Fenofibric Acid],2.08,4.69,11.8,0.387,6.16
Cc1c(OCC(F)(F)F)ccnc1C[S+]([O-])c1nc2ccccc2[nH]1 (stereo not given) [Lansoprazole],8.61,-2.87,1.57,-2.95,6.61
O=C1c2cccc3c2[C@H](CCC3)CN1[C@@H]1CN2CCC1CC2 [Palonosetron (hydrochloride)],16.7,-3.75,19.7,2.14,4.37
CN(C)C(=O)c1cc2cnc(Nc3ccc(N4CCNCC4)cn3)nc2n1C1CCCC1,10.3,-7.97,2.64,-2.12,0.1
COC(=O)/C=C/C(=O)OC [Dimethyl fumarate],19.8,-1.87,20.1,-2.23,12
CCCCCCCCCC(=O)N[C@@H](Cc1c[nH]c2ccccc12)C(=O)N[C@H](CC(N)=O)C(=O)N[C@@H](CC(=O)O)C(=O)N[C@@H]1C(=O)NCC(=O)N[C@@H](CCCN)C(=O)N[C@@H](CC(=O)O)C(=O)N[C@H](C)C(=O)N[C@@H](CC(=O)O)C(=O)NCC(=O)N[C@H](CO)C(=O)N[C@@H]([C@H](C)CC(=O)O)C(=O)N[C@@H](CC(=O)c2ccccc2N)C(=O)O[C@@H]1C [Daptomycin],12,1.46,7.99,-6.5,6.83
Cc1ccc([C@@H]2O[C@H](CO)[C@@H](O)[C@H](O)[C@H]2O)cc1Cc1ccc(-c2ccc(F)cc2)s1 [Canagliflozin],1.05,-3.92,3.63,3.27,5.53
CCc1c2c(nc3ccc(OC(=O)N4CCC(N5CCCCC5)CC4)cc13)-c1cc3c(c(=O)n1C2)COC(=O)[C@]3(O)CC [Irinotecan (hydrochloride hydrate)],13.5,-2.28,0.361,2.44,2.92
CC(C)NCC(O)c1ccc(O)c(O)c1 (stereo not given) [Isoproterenol (hydrochloride)],-11.9,-6.4,45.9,1.72,6.58
CCCCN1C[C@H](O)[C@@H](O)[C@H](O)[C@H]1CO [N-Butyldeoxynojirimycin (hydrochloride)],-7.96,4.45,16.1,5.5,4.55
O=c1[nH]c(=O)n([C@H]2C[C@H](O)[C@@H](CO)O2)cc1C(F)(F)F [Trifluorothymidine],-0.163,-3.06,5.45,-4.69,1.93
CC/C(=C(\c1ccccc1)c1ccc(OCCN(C)C)cc1)c1ccccc1 [Tamoxifen (citrate)],-1.02,-2.65,14.8,-2.18,-15.8
COc1ccccc1OCCNCC(O)COc1cccc2[nH]c3ccccc3c12 (stereo not given) [Carvedilol],21.2,2.07,-3.13,0.913,3.65
NC(=O)N1c2ccccc2CC(=O)c2ccccc21 [Oxcarbazepine],-3.21,8.33,10.1,0.525,8.73
CCOC(=O)O[C@]1(C(=O)COC(=O)CC)CC[C@H]2[C@@H]3CCC4=CC(=O)C=C[C@]4(C)[C@H]3[C@@H](O)C[C@@]21C [Prednicarbate],10.3,3.6,-2.36,-0.38,-0.877
CO/N=C1\C[C@]2(C[C@@H]3C[C@@H](C/C=C(\C)C[C@@H](C)/C=C/C=C4\CO[C@@H]5[C@H](O)C(C)=C[C@@H](C(=O)O3)[C@]45O)O2)O[C@H](/C(C)=C/C(C)C)[C@H]1C [Moxidectin],8.4,-9.21,-23,-11.5,-17
